# Compound activity (PubChem BioAssay)
# The list is not random: actives were taken first. Their share in the collection is about 1.1%.
# COUP-TFII inh: NR2F2 transcriptional activity inhibitors, primary screen, cell-based, luciferase reporter, HEK293T, luminescence | HEK293T NGFI-A luciferase reporter | inhibition, % at 8.6 µM | hit rate 0.7% among 370,000;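 active = inhibition above a per-plate cutoff, mean inhibition of test wells between control levels plus 3 SD, cut at about 38% in these data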;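 note: cells cotransfected with COUP-TFII expression vector driving the NGFI-A reporter; 0% = median of COUP-TF2 test wells and 100% = reporter-only cells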
# SRC2 inh: inhibition of GAL4-SRC2 driven luciferase reporter, primary screen, SRC2 inhibitor project, cell-based, luminescence. Nuclear receptor coactivator 2 (Homo sapiens), Q15596. HEK293 GAL4-SRC2 luciferase reporter. inhibition, % at 9 µM. hit rate 0.17% among 370,000;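 active = inhibition above the mean inhibition of all tested compounds plus 3 SD, set per campaign, cut at about 52% in these data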;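 note: 0% = DMSO treated cells and 100% = cells given Gossypol at 36 µM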
# LRH-1 inv ag: LRH-1 (NR5A2) inverse agonists, primary screen, cell-based, luminescence, HEK293T, StAR-luciferase reporter; Nuclear receptor subfamily 5 group A member 2 (Homo sapiens), O00482; LRH-1 transfected, 24 h; inhibition, % at 3.6 µM; hit rate 0.13% among 360,000; AID 602396, 2012;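 active = inhibition above the mean inhibition of all tested compounds plus 3 SD, cut at about 73% in these data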;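 note: 0% = DMSO wells and 100% = reporter-only cells lacking LRH-1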
# Target sequence (O00482 whole entry, looked up): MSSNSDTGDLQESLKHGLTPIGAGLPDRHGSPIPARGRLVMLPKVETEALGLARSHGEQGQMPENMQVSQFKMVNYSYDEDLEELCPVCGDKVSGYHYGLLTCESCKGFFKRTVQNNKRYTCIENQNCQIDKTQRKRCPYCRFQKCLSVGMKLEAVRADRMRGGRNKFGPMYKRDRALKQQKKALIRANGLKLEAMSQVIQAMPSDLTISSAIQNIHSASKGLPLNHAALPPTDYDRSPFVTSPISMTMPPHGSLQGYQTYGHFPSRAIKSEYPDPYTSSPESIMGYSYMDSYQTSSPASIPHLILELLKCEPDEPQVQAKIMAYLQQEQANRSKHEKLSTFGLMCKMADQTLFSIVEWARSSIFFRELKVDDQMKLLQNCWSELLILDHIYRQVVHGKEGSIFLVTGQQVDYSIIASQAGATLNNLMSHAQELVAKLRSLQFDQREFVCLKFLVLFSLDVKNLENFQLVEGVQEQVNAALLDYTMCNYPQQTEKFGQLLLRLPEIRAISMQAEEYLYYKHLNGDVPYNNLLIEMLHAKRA
# GalR3 antagonist: GalR3 antagonists in HEK293 cells, primary screen, cell-based, fluorescence readout; Galanin receptor type 3 (Homo sapiens), O60755; HEK293 GalR3-CNG cAMP membrane potential fluorescence; galR3 body fused to GalR1 C-terminus; inhibition, % at 3 µM; hit rate 0.44% among 360,000;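 active = inhibition above the screen-wide average plus 3 SD, cut at about 13% in these data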;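 note: forskolin and galanin both at EC90 stimulate the cells; cAMP rise reported by CNG channel membrane potential dye signal; 0% = forskolin plus galanin with DMSO and 100% = forskolin alone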
# SRC1 inh: SRC1 coactivator transcriptional activity inhibitors, primary screen, cell-based, luminescence | Nuclear receptor coactivator 1 (Homo sapiens), Q15788 | HEK293 GAL4-SRC1 luciferase reporter | inhibition, % at 3.6 µM | hit rate 0.12% among 360,000 | AID 588354, 2011;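 active = inhibition above the campaign mean plus 3 SD, with each screening campaign given its own cutoff, cut at about 60% in these data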;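 note: 0% = DMSO treated cells and 100% = gossypol at 36 µM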
# NCOA3 inh: SRC3 coactivator transcriptional activity inhibitors, primary screen, cell-based, luminescence | Nuclear receptor coactivator 3 (Homo sapiens), Q9Y6Q9 | inhibition, % at 3.6 µM | AID 588352, 2011 | hit rate 0.17% among 360,000 | HEK293 GAL4-SRC3 luciferase reporter;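 active = inhibition above a per-campaign cutoff, the mean of all compounds plus 3 SD, cut at about 60% in these data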;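 note: 0% = DMSO-treated cells and 100% = gossypol-treated cells at 36 µM; higher means less SRC3-driven luciferase light from the GAL4 reporter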
# GalR3 conf: GalR3 antagonist hit confirmation, cell-based, fluorescence, triplicate. shares compounds with GalR3 antagonist. hit rate 59% among 1,600. HEK293 GalR3 CNG cAMP biosensor, membrane potential fluorescence; galR3 fused to GalR1 carboxy tail; challenged with forskolin and galanin at EC90. AID 652245, 2013. inhibition, % at 3 µM;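 active = inhibition above the primary screen's cutoff, the mean inhibition of all screened compounds plus 3 SD, cut at about 13% in these data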;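 note: 0% = forskolin plus galanin and 100% = forskolin alone with DMSO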
# HEK-CNG parental: nonspecific cAMP agonists in parental HEK-CNG cells, counter-screen for GalR3 antagonist project, cell-based, fluorescence, high throughput; shares compounds with GalR3 antagonist; HEK293-CNG parental cells, cAMP membrane potential fluorescence; normalised: DMSO wells 0%, forskolin wells 100%; activation, % at 3 µM; hit rate 10% among 1,600; in the data active = activation above about 1.3%
# Gal4-VP16 ctr: Gal4-VP16 luciferase reporter inhibitors, counter-screen for COUP-TFII antagonist project, cell-based, luminescence, HEK293 | inhibition, % at 8.5 µM | shares compounds with COUP-TFII inh | hit rate 25% among 2,500 | AID 687007, 2013; in the data active = inhibition above about 13%
# NR2F2 inh conf: NR2F2 transcriptional activity inhibitors, confirmation, cell-based, luciferase reporter, HEK293, triplicate; shares compounds with COUP-TFII inh; HEK293 NGFI-A luciferase reporter, luminescence; inhibition, % at 8.5 µM; hit rate 45% among 2,500;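 active = mean inhibition over three repeats above a set limit taken from the earlier primary screen, cut at about 38% in these data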;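 note: 100% = cells given the luciferase reporter alone without the COUP-TF2 vector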
# The depositor's hits bear a star; x = no result given.
SMILES,COUP-TFII inh,SRC2 inh,LRH-1 inv ag,GalR3 antagonist,SRC1 inh,NCOA3 inh,Gal4-VP16 ctr,NR2F2 inh conf,others
CC12Nc3ccccc3C(=O)N1Cc1cnnn1-c1ccccc12 (centres undefined),-1,-2,-10,-5,x,x,x,x,
NC(=O)c1cn(C2OC(CO)C(O)C2O)c2ncnc(N)c12 (centres undefined),72*,62*,98*,81*,91*,89*,56*,86*,GalR3 conf=81*;HEK-CNG parental=0
COc1ccc(-n2c(O)c(C(C)=NC3CC3)c(=O)[nH]c2=O)cc1,-1,-34,12,-3,6,-13,x,x,
CCOC(=O)[C@]12Cc3cc(C)ccc3[C@H]1N(C1CCCCC1)C(=O)c1ccccc12,36,20,61,34*,x,x,x,x,GalR3 conf=58*;HEK-CNG parental=1
Oc1ccc(C[C@H]2NCCc3cc(O)c(O)cc32)cc1O,-33,-26,-1,37*,-14,-25,x,x,GalR3 conf=53*;HEK-CNG parental=2.5*
COc1cccc(C(c2nnnn2-c2ccc3c(c2)OCCO3)N2CCC(n3c(=O)[nH]c4ccccc43)CC2)c1OC (centres undefined),40*,9,9,1,32,41,-2,7,
CCCCNS(=O)(=O)c1ccc(OCC(=O)N2CCN(Cc3ccc4c(c3)OCO4)CC2)cc1,35,-2,32,14*,20,33,x,x,GalR3 conf=17*;HEK-CNG parental=0
CC(C)(C)c1ccc(CSc2cnn(C(C)(C)C)c(=O)c2Cl)cc1,71*,10,44,95*,31,12,4,61*,GalR3 conf=104*;HEK-CNG parental=1
C[C@H](CO)N1C[C@H](C)[C@@H](CN(C)C(=O)Oc2ccccc2)OCc2cnnn2CCCC1=O,4,-2,0,-2,1,10,x,x,
COC(=O)C1=C(c2ccc(-c3ccccc3)c(F)c2)C[C@@H]2CC[C@H]1N2C(=O)N1CCC(O)CC1,25,-17,18,-5,16,8,x,x,
CNc1cc(Cl)c2nonc2c1[N+](=O)[O-],27,-121,34,39*,11,2,x,x,GalR3 conf=31*;HEK-CNG parental=0
COc1ccc(CNCCc2c(C)[nH]c3ccc(OC(F)(F)F)cc23)c(OC)c1,51*,21,26,24*,7,7,2,45*,GalR3 conf=90*;HEK-CNG parental=0
OCC[n+]1c2ccccc2nc2ccc(N3CCOCC3)cc21,-10,-6,8,7,-37,22,x,x,
c1ccc(CCN2CCCCC2)nc1,3,-11,-20,-6,5,-25,x,x,
CC(=O)OC1CC2(O)C3CCC4CC(O)CCC4(C)C3CCC2(C)C1C1=CC(=O)OC1 (centres undefined),77*,50,99*,21*,85*,88*,47*,72*,
CC1CC(C)CC(C)C(O)C(C#N)=CC=CCC(C2CCCC2C(=O)O)OC(=O)CC(O)C(C)C1 (centres undefined),84*,76*,98*,-4,94*,94*,23*,80*,
N#Cc1cn(C2OC(CO)C(O)C2O)c2ncnc(N)c12 (centres undefined),47*,61*,97*,68*,45,55,-8,2,GalR3 conf=76*;HEK-CNG parental=0
COc1ccc(C(c2nnnn2-c2ccc(OC)cc2)N2CCC(n3c(=O)[nH]c4ccccc43)CC2)cc1 (centres undefined),5,10,12,-5,24,17,x,x,
CC(C)(C)NCC(O)c1cc(Cl)c(N)c(Cl)c1 (centres undefined),-31,-26,17,24*,-18,-5,x,x,GalR3 conf=31*;HEK-CNG parental=5.3*
COc1ccc2c(C)c(CC(=O)N3C[C@H]4C[C@@H](C3)c3cccc(=O)n3C4)c(=O)oc2c1,-27,0,-18,7,-29,-15,x,x,
CC(O)C1C=CC=CC(=O)OC2CC3OC4C5OC5(C)C(O)CC4(COC(=O)C(O)C(C)CCO1)C2(C)C31CO1 (centres undefined),92*,73*,100*,1,96*,94*,25*,92*,
CCOC(=O)[C@]12Cc3ccc(C)cc3[C@H]1N(C1CCCCC1)C(=O)c1cc(OC)ccc12,52*,-2,62,16*,x,x,23*,35,GalR3 conf=45*;HEK-CNG parental=2.3*
COc1ccc(CN2Cc3cnnn3-c3ccccc3C2C#N)cc1 (centres undefined),59*,43,36,-5,23,46,26*,13,
Cc1nc(SCc2c(Cl)cccc2Cl)nc(OC(=O)N(C)C)c1C,24,7,-20,-3,-13,0,x,x,
CN[C@H](C)[C@H](O)c1ccccc1,x,x,13,x,-4,-18,x,x,
